Measured values as given in PubChem BioAssay (NCATS).
Active and inactive are the calls of the source. The rule behind the calls is not given here.

Tested on: HIV-1 nucleocapsid protein NCp7 (binding to TG oligonucleotide)
Experiment: HIV Nucleocapsid (AID 346);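 note: potency is for inhibitors that block NC binding and lower polarization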
Settings: HIV-1 NC / fluorescein-TGTGTGTG probe, fluorescence polarization
How it was run: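 Inhibition of nucleocapsid binding to single-stranded 5'-TGTGTGTG probe (10 nM) was measured by fluorescence polarization after 1 hr at room temperature with 100 nM protein under high-salt, zinc-containing, reducing conditions.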
Potency is the fitted concentration of half-maximal effect.

Question: For `Cc1cccc(CNc2ccnc(-c3ccccc3C(F)(F)F)n2)c1`, which Potency is on record?
Answer: The Potency was > 20 µM (inactive).

Question: `CN(C)Cc1ccccc1-c1ccc2ncnc(N(C)Cc3ccco3)c2c1` was tested. Which Potency did it give?
Answer: Its Potency is > 20 µM (inactive).

Question: How did the Potency turn out when `COc1cccc(Cn2c(=O)c(-c3ccc(Cl)cc3)nc3cnc(N4CCN(C)CC4)nc32)c1` was run?
Answer: The Potency was > 20 µM (inactive).

Question: With `COc1ccc2[nH]cc(CCNc3nc(-c4ccoc4)nc4ccccc34)c2c1` as the compound, how does the Potency read?
Answer: Its Potency is > 20 µM (inactive).

Question: How did the Potency turn out when `CC(C)CN1CC[C@@]2(CCCN(C(=O)c3ccco3)C2)C1` was run?
Answer: Its Potency is > 20 µM (inactive).

Question: How did the Potency turn out when `COc1cccc(Cn2c(=O)cnc3cnc(Nc4cccc(OC)c4)nc32)c1` was run?
Answer: The Potency was > 20 µM (inactive).

Question: `c1ccc(CNc2ncncc2-c2ccc3c(c2)OCO3)cc1` was tested. Which Potency did it give?
Answer: Its Potency is > 20 µM (inactive).

Question: `c1cncc(CNc2ncncc2-c2ccoc2)c1` was tested. Which Potency did it give?
Answer: Its Potency is > 20 µM (inactive).

Question: Which Potency does the source give for `COc1ncc2nc(-c3ccc(Cl)cc3)c(=O)n(Cc3cccs3)c2n1` here?
Answer: The Potency was > 20 µM (inactive).

Question: For `CC(C)CN1CCC2(CC1)CCN(C(=O)c1cccc(F)c1)CC2`, which Potency is on record?
Answer: The Potency was > 20 µM (inactive).

Question: `COc1ccc2[nH]cc(CCNc3ccnc(-c4cccc(NS(C)(=O)=O)c4)n3)c2c1` was tested. Which Potency did it give?
Answer: The Potency was > 20 µM (inactive).

Question: How did the Potency turn out when `O=C(c1cnccn1)N1CCC2(CCCN(c3ncccn3)C2)CC1` was run?
Answer: The Potency was > 20 µM (inactive).

Question: `CN1CCN(c2ccnc(-c3ccoc3)n2)CC1` was tested. Which Potency did it give?
Answer: Its Potency is > 20 µM (inactive).

Question: With `O=C(c1ccncc1)N1CCC2(CCN(Cc3nccs3)CC2)CC1` as the compound, how does the Potency read?
Answer: Its Potency is > 20 µM (inactive).

Question: How did the Potency turn out when `O=C(c1csnn1)N1CCC2(CC1)CCN(c1ccncc1)CC2` was run?
Answer: The Potency was > 20 µM (inactive).

Question: How did the Potency turn out when `CN1CCN(c2nc(-c3cccnc3)nc3ccccc23)CC1` was run?
Answer: Its Potency is > 20 µM (inactive).

Question: Which Potency does the source give for `CCNc1ncc2ncc(=O)n(Cc3cccc(OC)c3)c2n1` here?
Answer: The Potency was > 20 µM (inactive).

Question: `CC(C)NC(=O)N1CCC2(CC1)CCN(S(=O)(=O)c1ccccc1)CC2` was tested. Which Potency did it give?
Answer: Its Potency is > 20 µM (inactive).

Question: Which Potency does the source give for `COc1cccc(Cn2c(=O)c(-c3ccc(F)cc3)nc3cncnc32)c1` here?
Answer: Its Potency is > 20 µM (inactive).

Question: For `COc1ccc(C(=O)N2CCC3(CC2)CN(c2ccccn2)C3)cc1`, which Potency is on record?
Answer: The Potency was > 20 µM (inactive).

Question: How did the Potency turn out when `O=C(c1cc(C(F)(F)F)cc(C(F)(F)F)c1)N1CCC2(CCCN(Cc3ccncc3)C2)CC1` was run?
Answer: Its Potency is > 20 µM (inactive).

Question: Which Potency does the source give for `Cc1cnc(CNc2ccnc(-c3ccccc3C)n2)cn1` here?
Answer: Its Potency is > 20 µM (inactive).

Question: Which Potency does the source give for `COc1ccc(CNc2ccnc(-c3cccc(NS(C)(=O)=O)c3)n2)c(OC)c1` here?
Answer: Its Potency is > 20 µM (inactive).

Question: Which Potency does the source give for `O=S(=O)(c1ccccc1)N1CCC2(CCN(c3cccc(-c4ccccc4)c3)CC2)CC1` here?
Answer: The Potency was > 20 µM (inactive).

Question: For `COc1ccccc1CCn1c(=O)c(C)nc2cncnc21`, which Potency is on record?
Answer: Its Potency is > 20 µM (inactive).
